Screens as filed in PubChem BioAssay.
Gli-Sufu block: blocks Gli-Sufu signaling in a luciferase reporter; 0.74% of 340,000 active; inhibition, % at 5 µM; AID 588413; Sufu-KO-LIGHT fibroblasts, Gli luciferase reporter luminescence;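 active means inhibition above about 55%, limit read from the data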;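 further: 0% = DMSO-treated cells and 100% = wells with medium but no cells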
SRC2 inh: inhibits human steroid receptor coactivator 2; Q15596; inhibition, % at 9 µM; HEK293 GAL4-SRC2 luciferase reporter, luminescence; 0.17% of 370,000 active;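 active means inhibition above the mean inhibition of all tested compounds plus 3 SD, set per campaign, cut at about 52% in these data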;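 further: 0% = DMSO treated cells and 100% = cells given Gossypol at 36 µM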
NR2F2 inh: blocks human COUP-TFII nuclear receptor | P24468 | HEK293T NGFI-A luciferase reporter, luminescence | inhibition, % at 8.6 µM | 0.7% of 370,000 active;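 active means inhibition above a per-plate cutoff, mean inhibition of test wells between control levels plus 3 SD, cut at about 38% in these data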;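 further: cells cotransfected with COUP-TFII expression vector driving the NGFI-A reporter; 0% = median of COUP-TF2 test wells and 100% = reporter-only cells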
LRH-1 inv ag: suppresses constitutive activity of human LRH-1. O00482. HEK293T StAR-luciferase reporter, LRH-1 transfected, 24 h. inhibition, % at 3.6 µM. 0.13% of 360,000 active. AID 602396;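 active means inhibition above the mean inhibition of all tested compounds plus 3 SD, cut at about 73% in these data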;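 further: 0% = DMSO wells and 100% = reporter-only cells lacking LRH-1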
SRC3 inh: human NCOA3 inhibition; inhibition, % at 3.6 µM; 0.17% of 360,000 active; AID 588352; Q9Y6Q9; HEK293 GAL4-SRC3 luciferase reporter, luminescence;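 active means inhibition above a per-campaign cutoff, the mean of all compounds plus 3 SD, cut at about 60% in these data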;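 further: 0% = DMSO-treated cells and 100% = gossypol-treated cells at 36 µM; higher means less SRC3-driven luciferase light from the GAL4 reporter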
SRC1 inh: inhibitors of human steroid receptor coactivator 1 (SRC1) | Q15788 | HEK293 GAL4-SRC1 luciferase reporter, luminescence | inhibition, % at 3.6 µM | 0.12% of 360,000 active;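 active means inhibition above the campaign mean plus 3 SD, with each screening campaign given its own cutoff, cut at about 60% in these data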;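 further: 0% = DMSO treated cells and 100% = gossypol at 36 µM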
Gli antag conf: Gli-SUFU antagonism confirmation, single concentration. shares compounds with Gli-Sufu block. inhibition, % at 5 µM. 40% of 2,500 active. Sufu-KO-LIGHT cells, Gli luciferase reporter, luminescence;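 active means mean inhibition at 5 µM reaching about 45%, limit read from the data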;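 further: plate controls were DMSO-treated cells for no effect and wells lacking cells for full effect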
Gli cytotox: cytotoxicity counter-screen for Gli-SUFU antagonists | Sufu-KO-LIGHT cells cytotoxicity, ATP luminescence | shares compounds with Gli-Sufu block | cytotoxicity, % at 5 µM | 32% of 2,500 active;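 active means mean cytotoxicity at 5 µM above about 25%, limit read from the data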;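 further: cells exposed to compound overnight for roughly 16 to 18 hours; plate controls were DMSO wells with cells for no effect and medium without cells for full effect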
Wnt3a cs: inhibits Wnt3a reporter, counter-screen for Gli-SUFU antagonists; shares compounds with Gli-Sufu block; Wnt-LIGHT cells, Wnt3a-driven luciferase reporter, luminescence; inhibition, % at 6.25 µM; 20% of 2,500 active;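 active means mean inhibition above about 25%, limit read from the data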
The depositor's hits bear a star; / = no result given. In the library only some 1.3% were active in any assay of this set; here they are far more common.

SMILES	Gli-Sufu block	SRC2 inh	NR2F2 inh	LRH-1 inv ag	SRC3 inh	SRC1 inh	Gli antag conf	Gli cytotox	Wnt3a cs
CC(C)C[C@H]1COc2cccc(N3CCCC3)c2S(=O)(=O)N1C	/	-22.1	6.5	/	/	/	/	/	/
COc1ccc(S[C@]2(C(=O)N3CCN(c4ncccn4)CC3)CC(=O)N(C(=O)c3ccccc3)[C@@H]2c2ccc(OC)cc2)cc1	/	-4.2	7.2	/	/	/	/	/	/
O=[N+]([O-])c1cnc2ccccc2c1Sc1ccccc1	/	/	-4.3	/	/	/	/	/	/
O=c1c(-c2ccc(Oc3ccccc3)cc2)[n+]([O-])c2ccccc2n1OCc1ccccn1	94.6*	5.8	-1.5	-13.3	-2.5	-15.1	14.9	3.6	-0.5
Brc1ccc(C2=Nn3c(Cn4nnc5ccccc54)nnc3SC2)cc1	54.5	6.0	-1.8	-3.7	1.7	12.4	31.9	3.9	-35.6
CCOC(=O)c1cccc(-c2cc(C(C)=O)c3n(c2=O)CCC3)c1	/	-2.4	-23.3	/	/	/	/	/	/
O=C([O-])c1cc(-c2ccccc2)cc(-c2ccccc2)[n+]1CCc1ccc(Cl)cc1	77.5*	-13.6	-10.4	7.1	17.5	-6.5	67.3*	35.8*	-23.3
O=[N+]([O-])c1ccc(-c2ccc(S(=O)(=O)NCCN3CCCC3)cc2)cc1	53.8	39.7	17.7	4.3	-11.6	13.0	29.4	10.0	-28.6
Cc1ccc(-n2c(SCC(=O)Nc3ccc4c(c3)OCCO4)nnc2-c2ccccn2)cc1	/	-6.4	8.3	/	/	/	/	/	/
Cc1ccc(C(C#N)c2ccc3c(C(F)(F)F)cc(C(F)(F)F)nc3n2)cc1 (centres undefined)	53.4	-20.7	-9.4	19.6	-16.2	-9.4	58.8*	14.7	52.0*
COc1c(Cl)cc(Cl)cc1/C=N/NC(=O)c1nnn(-c2nonc2N)c1CN1CCC(C)CC1	-5.4	3.1	11.1	-7.9	2.5	-10.2	/	/	/
CN1/C(=C\C(=O)c2ccco2)C(C)(C)c2ccccc21	84.4*	16.9	29.5	15.4	26.6	-21.2	81.2*	35.2*	24.1
O=C(CN1C(=O)c2ccccc2S1(=O)=O)c1cccc(Br)c1	67.0*	-16.0	2.4	11.8	10.9	3.2	74.2*	11.0	84.8*
C=CCn1nc([N+](=O)[O-])nc1Sc1cccc2cccnc12	67.8*	/	/	7.4	3.4	11.4	48.5*	15.0	-93.0
CCCCNS(=O)(=O)CC1NCc2cc(F)ccc21 (centres undefined)	/	-1.9	6.7	/	/	/	/	/	/
Cc1ccc(C)c(NC(=S)NC2CC3CCC(C2)N3Cc2ccco2)c1 (centres undefined)	75.8*	-21.3	22.9	17.3	5.9	-2.6	32.4	0.1	4.4
O=C(COc1ccc(Br)cc1)Nc1ccncc1	7.0	-5.8	-4.7	21.4	3.1	6.0	/	/	/
O=C(CCNS(=O)(=O)c1ccccc1)N1CCCCCCC1	-21.2	0.0	-9.6	-12.8	-9.1	-15.7	/	/	/
CC[C@H](CCCc1ccc(F)cc1)CN(Cc1ccc(OC)cc1)S(=O)(=O)c1ccc(C)cc1	/	-39.0	2.0	/	/	/	/	/	/
N#Cc1ccc(COC(=O)C2CCC(=O)N2)cc1 (centres undefined)	99.3*	0.9	2.0	-6.3	13.9	8.0	10.0	2.5	-5.3
CCn1c(=O)n(CC)c2cc(N3CCCC3)c(NC(=O)c3cccc(C)c3)cc21	-2.6	0.6	-10.2	-2.9	-8.9	15.6	/	/	/
COc1cc(C(=O)NC2CCN(C)CC2)ccc1Nc1ncc2c(n1)N(C1CCCC1)CCC(=O)N2C(C)C	30.4	/	/	27.4	9.9	-10.8	/	/	/
COc1ccc(S(=O)(=O)Nc2ccccc2Cl)cc1NC(C)=O	51.5	-9.9	-7.9	1.0	8.3	11.1	11.8	-1.7	-0.3
COc1ccccc1N(C)S(=O)(=O)c1ccc(C(=O)NCc2ccccc2CN2CCCC2)cc1	52.4	-4.8	-10.2	-46.3	4.4	-21.2	33.8	16.9	-33.5
